Anthrax LF prot – blocks Bacillus anthracis lethal factor protease; inhibition, % at 10 µM; P15917; multiplex microsphere protease cleavage assay, LF; hit rate 0.12% among 360,000; also: plate controls were buffer without enzyme for full effect and enzyme alone for no effect
Vc quorum ag – inducers of Vibrio cholerae quorum light production without autoinducers; V. cholerae BH1578 lux reporter, luminescence, 6 h; activation, % at 18.7 µM; hit rate 0.16% among 350,000; in the data active = activation mostly above about 9.7%, no sharp cut-off; inconclusive = no clear call, values can overlap the other calls; inactive = mostly below about 3.7%
Autofluor counter – flagged as autofluorescent in microsphere protease counterscreen. compound autofluorescence counterscreen, microsphere flow cytometry; stronger effect = higher value. fluorescence intensity (no concentration beside the values). hit rate 3.1% among 360,000; in the data active = fluorescence intensity above about 16000; inconclusive = no clear call, values can overlap the other calls
BoNT A protease – blocks Botulinum neurotoxin A light chain protease | hit rate 0.17% among 360,000 | multiplex microsphere protease substrate cleavage, flow cytometry | inhibition, % at 10 µM | AID 588499; also: plate controls were buffer without enzyme for full effect and enzyme alone for no effect
BoNT-F LC inh – BoNT F light chain protease inhibition; hit rate 0.22% among 360,000; inhibition, % at 10 µM; Multiplex microsphere protease cleavage assay, flow cytometry; in the data active = inhibition above about 35%, passing the limit was not always enough; inconclusive = no clear call, values can overlap the other calls; also: plate controls were buffer without enzyme for full effect and enzyme alone for no effect
Numbers without * were called inactive; i = inactive; ? = inconclusive; . = no result given; ! = not active in a repeat. Only some compounds are listed: those with a hit (about 3.5% of all), similar ones and a draw of the others. Rule as the data show it, unless noted: active = inhibition above about 30%; inconclusive = no clear call, values can overlap the other calls; inactive = below that.

SMILES	Anthrax LF prot	Vc quorum ag	Autofluor counter	BoNT A protease	BoNT-F LC inh
Cc1ccc(CS(=O)Cc2ccc(C(=O)N3CCN(C4CCCCC4)CC3)o2)cc1 (configuration not stated)	-4	i	5678	-1	6
COc1ccc(/C=C/C=N/NC(=O)COc2ccc(OC)cc2)cc1	0	0	2165	0	-7
CCN(CC)CCCNC(=O)CSc1nc(C)cc(C)n1	6	0	3472	1	14
COCCCNC(=O)C1c2ccccc2Oc2ccccc21	9	1	3595	0	42*
Cc1cc(NC(=O)CSCC(=O)OCc2nnc(-c3ccc(F)cc3)o2)no1	0	i	7499	1	3
COC(=O)c1cn(-c2nc3ccccc3s2)nn1	12	.	6538	0	-11
CN(C)CCNC(=O)CCn1nc(-c2ccc(Cl)cc2)ccc1=O	-9	i	3762	0	10
N#Cc1cc(C#N)c(N2CCN(c3cccc(Cl)n3)CC2)nc1N	-11	0	19498*	-14	-117
CC(=O)Nc1ccc(NC(=O)C(C)Oc2ccccc2C(=O)NCc2ccccc2)cc1 (configuration not stated)	.	-1	.	.	.
Cc1ccccc1CN(C)C(=O)[C@H](Cc1ccccc1)NC(=O)c1ccco1	-10	-4	3123	0	6
Cc1cccc(S(=O)(=O)NCCc2ccccc2)c1	-4	0	3187	0	-9
CC(=O)Nc1ccc(OC(=O)c2ccc(Br)c([N+](=O)[O-])c2)cc1	-2	-6	2003	0	3
CCN(CC)C(=O)CSc1nnc(-c2ccccc2)n1N	-3	6	21307*	-1	-4
CCN(CC)CCCN=C(C)c1c(O)n(C2CCCCC2)c(=O)[nH]c1=O	-1	i	16590*	0	-4
CC(C)(C)C1CCc2onc(C(=O)N3CCOCC3)c2C1 (configuration not stated)	1	i	11821	0	0
CCOc1ccccc1C1C(C#N)=C(N)Oc2cc(C)n(C)c(=O)c21 (configuration not stated)	0	i	21644*	?	5
CCCCSc1nnc2c(n1)[nH]c1ccccc12	1	i	21409*	-1	2
Cc1c(NC(=O)c2ccc(CC(C)C)o2)c(=O)n(-c2ccccc2)n1C	-5	i	3799	-3	5
COc1ccc(C(=O)Nc2ccc3oc(-c4cccc(F)c4)nc3c2)cc1OC	-9	0	4315	0	4
COc1cc(OC)c(/C=N/NC(=O)Cn2nc([N+](=O)[O-])cc2C)c(OC)c1	?	0	3463	?	?
Cc1cc(-c2csc(NC(=O)c3cc4ccccc4o3)n2)c(C)n1C	7	i	23885*	0	-3
COc1ccc(C(=O)Nc2cc(C(=O)c3ccccc3)c(C)oc2=O)cc1	-6	0	10513	0	5
COCCn1c(SCC(=O)N2CCCCC2)nc2ccccc2c1=O	-1	i	10371	0	0
COc1cccc(NC(=O)NCCCSC2CCCCC2)c1	-3	2	21430*	-2	-4
COc1cc(C(C(=O)NC2CCCCC2)N(Cc2cccs2)C(=O)Cc2c[nH]c3ccccc23)cc(OC)c1OC (configuration not stated)	-2	-3	23578*	-3	-4
SMILES	Anthrax LF prot	Vc quorum ag	Autofluor counter	BoNT A protease	BoNT-F LC inh
CC(CC1CC(C)(C)OC1=O)C(=O)Nc1nncs1 (configuration not stated)	-4	-2	20331*	?	11
COc1ccc(OCc2ccc(C(=O)NN)cc2)cc1	-1	-2	19696*	0	-3
O=C(CNC(=O)COc1ccccc1)NCc1ccccc1F	1	0	1984	0	-4
O=C(COc1ccccc1Br)NCc1ccco1	0	i	16469*	-1	0
O=C(O)CCC(=O)OCC1CCCCC1	0	-3	19321*	?	2
Cc1onc(-c2ccccc2)c1C(=O)Oc1cccnc1	-3	i	21663*	1	5
CCc1ccc(C(=O)NC2CCCCC2)s1	-4	-1	20340*	-3	-3
Nc1cc(=O)[nH]c(=S)n1-c1cccc(C(F)(F)F)c1	-5	i	16135*	0	-2
COc1ccc(C(=O)N2CCN(S(=O)(=O)c3ccc4c(c3)OCCO4)CC2)cc1OC	8	-2	3860	0	6
CNC(=O)COC(=O)c1cc(=O)[nH]c2ccccc12	0	0	23831*	0	-2
CCN(C[C@H]1N[C@@](CC)(C(=O)OC)[C@H]2C(=O)N(C)C(=O)[C@@H]12)C(=O)c1ccc(C(C)(C)C)cc1	-9	-1	3794	0	-10
CC(C)NS(=O)(=O)c1ccc(OCC(=O)Nc2ccc(F)cc2F)cc1	-2	i	24368*	-3	-4
CCOC(=O)C1CC(CN2C(=O)c3ccccc3C2=O)OC1=O (configuration not stated)	-6	1	3811	0	-4
COc1cc(C(=O)Nc2sc3c(c2C(=O)NCc2ccco2)CCCC3)cc(OC)c1OC	-5	-1	4964	0	8
CC(C)Oc1ccccc1C1NC(=O)CCC1[N+](=O)[O-] (configuration not stated)	-8	-1	3032	3	17
O=C(NCCc1ccc(Cl)cc1)c1ccc2[nH]c(=O)c(=O)[nH]c2c1	-1	-1	5701	0	1
CCN(CC(=O)NC(C)C)C(=O)Cc1ccc(C)c(C)c1	1	1	4338	0	-1
COc1cccc(C2CC(c3ccccc3)Nc3ncnn32)c1 (configuration not stated)	0	i	22399*	0	0
Cc1ccc(O)c(C(=O)c2cc(C#N)c(=O)n(-c3c(C)n(C)n(-c4ccccc4)c3=O)c2)c1	-1	0	16705*	-1	0
O=C(Nc1sc2c(c1C(=O)NCc1ccco1)CCCC2)c1ccc2c(c1)OCO2	-5	0	21722*	5	6
Cc1ccc(S(=O)(=O)N2CCN(CC(=O)NC3CCCc4ccccc43)CC2)cc1C (configuration not stated)	0	-2	21955*!	0	6
CCOC(=O)C(=O)Nc1ccccc1C(=O)Nc1ccc(OC)cc1	-18	0	19641*	8	12
O=C(c1ccc(C(F)(F)F)cc1)c1c[nH]c(C(=O)NCCCn2ccnc2)c1	-1	i	19564*	?	1
CNC(=O)COC(=O)c1ccccc1Oc1ccccc1	-1	7	16994*	-1	1
